Measured values from PubChem BioAssay AID1851 (National Center for Advancing Translational Sciences (NCATS), 2009).
Where “and” joins values, the source holds several entries; their conditions need not be identical. Equal values may be shown once. About 2,600 (16%) of roughly 16,000 compounds were called active. Inconclusive results (about 20%) are left out. Calls follow the shape of the dose curve; as a rule, active = well fitted curve in the direction sought with a large enough effect; inconclusive = small, poorly fitted or top-dose-only effect, or effect the other way; inactive = no such curve, though single readings can be large or run the other way. The list is a sample of the results.

molecular target: Cytochrome P450 2D6 (Homo sapiens) (UniProt P10635); assay: Cytochrome panel assay with activity outcomes; details: recombinant CYP, pro-luciferin dealkylation, luminescence, p450-cyp2d6; series mostly up to 57.1 µM; activity, negative = inhibition: at the top concentration
Sequence (P10635 whole entry, looked up): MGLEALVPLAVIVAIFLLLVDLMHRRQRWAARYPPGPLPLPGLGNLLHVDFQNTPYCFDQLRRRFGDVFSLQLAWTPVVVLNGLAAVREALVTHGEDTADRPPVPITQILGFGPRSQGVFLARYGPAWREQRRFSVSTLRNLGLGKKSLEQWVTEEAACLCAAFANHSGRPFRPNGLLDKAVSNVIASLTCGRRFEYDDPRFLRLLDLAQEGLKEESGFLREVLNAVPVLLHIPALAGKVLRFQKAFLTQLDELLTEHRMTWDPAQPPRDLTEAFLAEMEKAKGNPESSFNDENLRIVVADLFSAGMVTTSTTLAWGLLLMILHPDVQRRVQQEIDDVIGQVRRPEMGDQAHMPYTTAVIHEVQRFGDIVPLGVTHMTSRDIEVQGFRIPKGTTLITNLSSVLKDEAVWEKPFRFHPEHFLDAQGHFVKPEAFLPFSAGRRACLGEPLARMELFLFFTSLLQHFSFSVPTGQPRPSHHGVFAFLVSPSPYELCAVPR
% is scaled to controls: 0 for no effect and ±100 for the full control effect.

Row | Structure (SMILES) | activity, negative = inhibition | AC50
1 | NCCNC(=O)c1ncsc1-c1cccc(F)c1 | -0.237% (inactive) | 
2 | O=C(N/N=C/c1ccccn1)c1ccco1 | -15.4% (inactive) | 
3 | O=C(Nc1ccc(-c2nc3ccccc3o2)cc1)c1ccc(N2CCOCC2)c([N+](=O)[O-])c1 | -4.29% (inactive) | 
4 | CC(C)NC(=O)CC(=O)N/N=C/c1ccc(Br)cc1 | -10.9% (inactive) | 
5 | COC(=O)C1CSC(C(=O)OC)N1C(=O)Nc1c(C)cccc1C (centres undefined) | 19.8% (inactive) | 
6 | CCOC(=O)c1[nH]c(C)c(/C(O)=C2\C(=O)C(=O)N(CCN3CCOCC3)C2c2cccs2)c1C (centres undefined) | -7.66% (inactive) | 
7 | C[C@@H](C(=O)Nc1ccc2ccccc2c1)[C@@H]1C[C@@]1(C)[C@@H](NC(=O)Oc1ccc(F)cc1)c1ccccc1 | 3.54% (inactive) | 
8 | COc1cc(CC(=O)OC2CCOC2=O)cc(OC)c1OC (centres undefined) | 2.51% (inactive) | 
9 | CC(C)(C)c1ccc(O)c(CN(Cc2cc(C(C)(C)C)ccc2O)C2CCCCC2)c1 |  | 0.501 µM (active)
10 | O=C(CN1C(=O)NC2(CCCCCC2)C1=O)N1CCN(S(=O)(=O)c2ccc(Cl)cc2)CC1 | -19.7% (inactive) | 
11 | Nc1ncnc2nc(N3CCN(CCO)CC3)[nH]c12 | 6.88% [at 11.4 µM] (inactive) | 
12 | CCCCNC(=S)NNC(=O)CCn1nc(C)c(Br)c1C | -1.01% (inactive) | 
13 | N#CCCn1c(=O)cnc2cnc(OCc3ccccc3)nc21 | -3.27% (inactive) | 
14 | Cc1cc(-c2cccs2)nc(-n2cccc2)n1 |  | 14.1 µM (active)
15 | COc1ccc2nc3c(c([Si](C)(C)C(C)(C)C)c2c1)Cn1c-3cccc1=O |  | 2 µM (active)
16 | COCCNC(=O)c1sc2nc(-c3ccccc3)cn2c1C | -5.78% (inactive) | 
17 | CC[n+]1c(P(=O)([O-])c2ccccc2)[nH]c2ccccc21 | -7.96% (inactive) | 
18 | COc1cccc(Nc2ncc3nc(-c4cccs4)c(=O)n(CCC#N)c3n2)c1 | -4.4% (inactive) | 
19 | OC1CC2CC[C@H](C1)N2CCCN1c2ccccc2Sc2ccc(Cl)cc21 (some centres undefined) |  | 0.0631 µM (active)
20 | CCCc1nnc(NC(=O)Cn2cnc3ccccc3c2=O)s1 | 11.7% (inactive) | 
21 | Cc1noc(NS(=O)(=O)c2ccc(NC(=O)c3ccc(Br)o3)cc2)c1C | 0.162% (inactive) | 
22 | CNC(=O)CCc1nc(-c2ccc(C(C)(C)C)cc2)no1 | 1.62% (inactive) | 
23 | Cc1cc(C)cc(NC(=O)N2CCCC2C(=O)Nc2ccc(-n3cnnn3)c(C)c2)c1 (centres undefined) | 1.05% (inactive) | 
24 | C[C@@H](C(=O)NCc1cccc2ccccc12)[C@H]1C[C@]1(C)[C@H](NC(=O)OCc1ccccc1)c1ccccc1 | -9.78% (inactive) | 

Row | Structure (SMILES) | activity, negative = inhibition | AC50
25 | CC(C)c1cccc2nc3c(c(C(C)(C)C)c12)Cn1c-3cccc1=O | -17.1% (inactive) | 
26 | c1ccc(SCCc2ccncc2)cc1 |  | 2.82 µM (active) and 1.26 µM (active)
27 | O=C(O)c1ccccc1-c1ccc(/C=c2\sc3nc4cc(Br)cnc4n3c2=O)o1 | -8.16% (inactive) | 
28 | CCOc1ccc(C(CC(=O)O)NC(=O)COc2ccccc2)cc1 (centres undefined) | 29.6% (inactive) | 
29 | CCN(CC)CCN1C(=O)c2cccc3cc(N)cc(c23)C1=O | -3.81% [at 11.4 µM] (inactive) | 
30 | CCC(=O)OCN1C(=O)C=CC1=O | 6.64% [at 11.4 µM] (inactive) | 
31 | O=C(NCCc1c[nH]c2ccccc12)[C@H]1C[C@@H]1[C@H](NP(=O)(c1ccccc1)c1ccccc1)c1ccccc1 | -6.77% (inactive) | 
32 | COc1ccc(CNc2ccnc(-c3ccc(C(=O)N(C)C)cc3)n2)c(OC)c1 | -5.55% (inactive) | 
33 | CCC(=O)N(C)/C=C1\Sc2ccccc2C1=O | -4.29% (inactive) | 
34 | CCOC(=O)c1c(NC(=O)Nc2ccccc2)sc(C)c1C | -25.9% (inactive) | 
35 | O=C(Nc1cc2c(oc1=O)CCCC2=O)c1ccc(Cl)cc1 | -15% (inactive) | 
36 | O=C(NCCc1ccc(Cl)cc1)Nc1cccc(Cl)c1 |  | 0.891 µM (active)
37 | CC(/C=C1\N=C(SCc2ccccc2Cl)SC1=O)=C\c1ccccc1 | 15.6% (inactive) | 
38 | COc1ccccc1OCC(=O)NNC(=O)c1cnccn1 | 10.5% (inactive) | 
39 | COc1ccccc1CN1CCC2(CC1)CCN(S(C)(=O)=O)CC2 |  | 0.02 µM (active)
40 | Cc1sc(NC(=O)C(C)C)c(C(=O)Nc2ccccc2)c1C | -25.2% (inactive) | 
41 | COc1cccc([C@@H]2Oc3ccc(Br)cc3C(=O)[C@H]2O)c1 |  | 3.16 µM (active)
42 | CCNC(=O)CC1C(=O)N(c2ccc(F)cc2)C(=O)N1CCc1ccc(OC)cc1 (centres undefined) | -1.57% (inactive) | 
43 | COCCNC(=O)COc1ccc(OCCNC[C@@H](O)COc2ccccc2)cc1 |  | 5.01 µM (active)
44 | CN(CCO)c1nc(N)c2c(N)nc3c(c2c1C#N)CC(=O)N3C1CCCC1 | 11.2% (inactive) | 
45 | CCc1nnc(NC(=O)CSc2ncnc3c2cnn3-c2ccc(OC)cc2)s1 | 0.15% (inactive) | 
46 | NC(=O)c1ccc(-c2ncc(-c3ccccc3)o2)cc1 | -17% (inactive) | 
47 | CC(CC(=O)O)(CC(=O)O)c1ccccc1 | 11.2% [at 11.4 µM] (inactive) | 
48 | O=c1cnc2cnc(Nc3ccccc3)nc2n1Cc1cccs1 | -1.11% (inactive) | 

Row | Structure (SMILES) | activity, negative = inhibition | AC50
49 | N#CCCn1c(=O)c(-c2cccs2)nc2cnc(OCc3ccccc3)nc21 | -4.83% (inactive) | 
50 | Cc1ccc(-n2c(-c3ccc(Br)cc3)c[n+]3c2CCc2ccc4cccnc4c2-3)cc1 |  | 1.41 µM (active)
51 | Cc1ccc(C(=O)Oc2cc(C)n(C)c(=O)c2)cc1 | -3.57% (inactive) | 
52 | CNc1csc(C)c(C)c1=O | 5.1% (inactive) | 
53 | O=S(=O)(/N=C(/Nc1ccccn1)c1ccccc1)c1ccccc1 | 11.9% (inactive) | 
54 | CC(C)(C)n1nc2c(c1NC(=O)c1ccc(S(=O)(=O)N3CCCCC3)cc1)CS(=O)C2 (centres undefined) | -11.7% (inactive) | 
55 | O=C(Nc1cccc(C(F)(F)F)c1)c1n[nH]c(Cn2cncn2)n1 | -26.4% (inactive) | 
56 | CCOC(=O)c1c(NC(=O)c2c(C)noc2C)sc2c1CCCCC2 | -6.35% (inactive) | 
57 | CN(C)Cc1ccccc1-c1ccc2ncnc(NCc3ccccc3)c2c1 |  | 7.94 µM (active)
58 | Cn1cc(-c2nc3cnc(Oc4ccccc4)nc3n(Cc3cccs3)c2=O)c2ccccc21 | 7.6% (inactive) | 
59 | CC(C)C(O)(C(C)C)C(C)C | 8.61% [at 11.4 µM] (inactive) | 
60 | COc1ccccc1CNCc1cccs1 |  | 0.794 µM (active)
61 | c1csc(CNCCCN2CCOCC2)c1 | -19.4% (inactive) | 
62 | Cc1oc(-c2ccccc2)cc1C(=O)Nc1ccc(N(C)C)cc1 |  | 7.94 µM (active)
63 | CC(Sc1nnc(Cc2cccs2)n1C1CCCCC1)C(N)=O (centres undefined) | 2.37% (inactive) | 
64 | COc1ccc(Oc2ncc3nc(CCc4ccccc4)c(=O)n(C)c3n2)cc1 | 0.402% (inactive) | 
65 | COc1ccc(-c2nc3cnc(Nc4ccccc4)nc3n(CCC#N)c2=O)cc1 | 6.64% (inactive) | 
66 | N#Cc1cccc(-c2nc(NCCN3CCOCC3)c3ccccc3n2)c1 |  | 7.94 µM (active)
67 | Cc1n[nH]c(=S)n1/N=C/c1ccccc1OCc1ccc(Cl)cc1 | -2.31% (inactive) | 
68 | CCn1nnnc1SCC(=O)c1ccc2c(c1)OCCO2 | -25.7% (inactive) | 
69 | C/C(=N\NC(=S)Nc1ccc(F)cc1)C1CC1 | -27% (inactive) | 
70 | O=c1oc(-c2cccs2)nc2ccc(Br)cc12 | -22.6% (inactive) | 
71 | CCCS(=O)(=O)N1CCCC(C(=O)NCC2CCCO2)C1 (centres undefined) | -2.53% (inactive) | 
72 | CCCn1nc(NC(=O)CC(C)C)c2cc3ccccc3nc21 | -8.32% (inactive) | 

Row | Structure (SMILES) | activity, negative = inhibition | AC50
73 | COC(=O)C(CCSC)NC(=O)c1cccc([N+](=O)[O-])c1 (centres undefined) | 11.3% (inactive) | 
74 | Cc1c(Br)c([N+](=O)[O-])nn1CC(=O)NCc1ccccn1 | -9% (inactive) | 
75 | O=C(Nc1ccccc1)N1CCC2(CC1)CCN(C(=O)c1cnccn1)CC2 | 1.86% (inactive) | 
76 | Clc1ccc(CSc2ncnc3c2ncn3[C@@H]2CCCCO2)cc1 | -9.38% [at 11.4 µM] (inactive) | 
77 | CC(NC(=O)OCc1ccccc1)C(=O)NCC1CCCO1 (centres undefined) | 13.2% (inactive) | 
78 | O=c1nc(-c2ccccc2)cn[nH]1 | 5.87% (inactive) | 
79 | Cc1ccc(S(=O)(=O)N[C@H]2COC(=O)CC=C[C@@H](C)[C@H]3C=C[C@H](O)[C@@H](COC(=O)CC=C[C@H]2C)O3)cc1 | -6.53% [at 11.4 µM] (inactive) and 13.3% [at 11.4 µM] (inactive) | 
80 | Cn1c(=O)c(-c2cccc(Cl)c2)nc2cncnc21 | -7.08% (inactive) | 
81 | COc1ccc(NC(=O)C2c3cc(OC)c(OC)cc3C(=O)N(C)C2c2cccnc2)cc1OC (centres undefined) | -3% (inactive) | 
82 | Cc1ccsc1-c1nc(-c2ccccc2)c(-c2ccccc2)[nH]1 | -0.505% (inactive) | 
83 | COCCn1c(=O)c(-c2ccc(Cl)cc2)nc2cncnc21 | -16.2% (inactive) | 
84 | C#CCCCO/N=C1/C[C@@H](O)[C@@H](O)[C@@H]2[C@@H]3C(=O)N(C4CCCCC4)C(=O)[C@H]3CC[C@@H]12 | 13% [at 11.4 µM] (inactive) | 
85 | CC(C)(Oc1ccc(CCNC(=O)c2ccc(Cl)cc2)cc1)C(=O)O | 4.92% [at 25.6 µM] (inactive) | 
86 | CC(=O)NCCNc1nc(-c2ccc3c(c2)OCO3)nc2ccccc12 |  | 12.6 µM (active)
87 | O=C(O)Cc1cc2ccccc2nc1C(=O)O | 18.6% (inactive) | 
88 | Cc1cccc(C(=O)NC2CCN(C(=S)NCc3ccco3)CC2)c1 | -18.9% (inactive) | 
89 | CC[N+](CC)(CC)CCOc1cccc(OCC[N+](CC)(CC)CC)c1OCC[N+](CC)(CC)CC | 6.01% [at 25.6 µM] (inactive) | 
90 | Cc1nc2ccc3nc(NC(=O)c4ccc(S(=O)(=O)N5CCOCC5)cc4)sc3c2s1 | 5.64% (inactive) | 
91 | CCCN(CCC)CCNC(=O)C1CCCN(S(=O)(=O)c2ccc3c(c2)oc(=O)n3C)C1 (centres undefined) | -10.6% (inactive) | 
92 | c1ccc2[nH]c(NC3=NCCC3)nc2c1 | -17.9% (inactive) | 
93 | C[C@@H](C[C@H](N)C(=O)O)C(=O)O | 14.5% [at 11.4 µM] (inactive) | 
94 | CC(C)(C)c1ccc(C(=O)Nc2ccc(NC(=O)c3ccco3)cc2)cc1 | -9.98% (inactive) | 
